The text below walks through data of PubChem BioAssay AID624414 (National Center for Advancing Translational Sciences (NCATS), 2012).

SMILES strings stand for the structures. About 480 (0.12%) of roughly 410,000 compounds were called active. The entries come from a sample that favours actives as a whole. A number with no mark means an inactive call. Rule as the data show it: active = activation above about 50%; inconclusive = mostly about 30% to 49%; inactive = weaker than that.

This assay deals with Mucolipin-1 (Homo sapiens) (UniProt Q9GZU1). Nature of the assay: qHTS for Agonists of the Human Mucolipin Transient Receptor Potential 1 (TRPML1). Also: 0% is about no effect. The note with it: TRPML1-expressing cells, Ca2+ dye fluorescence, FDSS; active compounds read high. The source says: Mutations of human Mucolipin transient receptor potential 1 (TRPML1) cause type IV mucolipidosis (ML4), a devastating neurodegenerative disease in young children. […] Currently, there is no treatment for ML4. […] Under physiological conditions, TRPMLs regulate membrane trafficking by transducing information about PI(3,5)P2 levels into changes in juxtaorganellar Ca2+, thereby triggering membrane fusion/fission events in the late endocytic pathways (endolysosomal trafficking). In addition, TRPML1 mediates release of Fe2+ from late endosomes and lysosomes, which is essential for cellular iron metabolism. Thus, impaired ion (Ca2+ and Fe2+) homeostasis underlies lysosomal dysfunction and ML4 phenotypes. In ML4 cells, the problem is twofold. First, defective Ca2+-dependent membrane trafficking due to TRPML1-deficiency causes accumulation of lipids and other bio-materials in the lysosome. The second strike comes from the lysosomal iron overload (due to impairment of TRPML1's Fe2+ conductivity), which converts the accumulated materials into the nondegradable (resistant to lysosomal degradation) lipofuscin (also called aging pigment) in the lysosome. Lipofuscin accumulation dramatically compromises the functions of lysosomes.
Chain of Mucolipin-1 (Homo sapiens) (Q9GZU1 whole entry, looked up, the tested form may be a part): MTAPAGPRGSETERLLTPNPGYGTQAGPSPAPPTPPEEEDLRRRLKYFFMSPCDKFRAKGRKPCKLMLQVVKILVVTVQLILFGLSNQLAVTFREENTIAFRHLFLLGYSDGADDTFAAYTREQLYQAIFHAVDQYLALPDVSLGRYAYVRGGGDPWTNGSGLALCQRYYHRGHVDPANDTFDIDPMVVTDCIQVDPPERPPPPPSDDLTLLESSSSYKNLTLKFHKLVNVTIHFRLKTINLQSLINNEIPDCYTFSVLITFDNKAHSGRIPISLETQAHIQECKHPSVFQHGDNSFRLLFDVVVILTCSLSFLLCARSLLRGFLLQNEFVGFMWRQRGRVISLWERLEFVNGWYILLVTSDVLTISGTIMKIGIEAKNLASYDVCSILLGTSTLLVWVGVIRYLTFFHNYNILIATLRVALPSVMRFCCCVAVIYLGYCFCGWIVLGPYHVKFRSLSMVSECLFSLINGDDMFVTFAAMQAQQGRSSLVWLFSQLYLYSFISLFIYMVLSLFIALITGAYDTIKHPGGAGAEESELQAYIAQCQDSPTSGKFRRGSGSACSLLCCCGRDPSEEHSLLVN
Niemann-Pick type C (NPC) disease is another lysosome storage disease (LSD) with severe neurodegeneration during the childhood. Currently, there is no cure for NPC. […] Thus, TRPML1 is likely to be an essential regulator of lysosome ion homeostasis. We specifically hypothesize that stimulating TRPML1's Fe2+/Ca2+ channel activity in the lysosome using synthetic agonists can alleviate neurodegeneration associated with ML4 or NPC.
To this end, a high throughput screen was developed in a miniaturized format to screen against the Molecular Libraries Small Molecule Repository (MLSMR) to find small molecules that act either as inhibitors or agonist against the TRPML1 channel.
NIH Chemical Genomics Center [NCGC]
NIH Molecular Libraries Probe Centers Network [MLPCN]
Assay Submitter (PI): Haoxing Xu, University of Michigan Ann Arbor
TRPML1-DL cells are dissociated from flasks, counted and, brought up to a density of 500,000 cells per mL of media containing a 1X Tet inducer. Using a Multidrop Combi, 3uL of this cell solution is dispensed to each well of a 1536 TC treated, black, clear bottom hi base plate for a final cell density of 1,500 cells per well. The assay plates are incubated overnight (approximately 16 hours) at 37 degrees C and 5% CO2. Using a Multidrop Combi, 2uL of ABD Ca8 no wash dye plus quencher is added to each well. The assay plates incubate at room temperature in the dark for 45-90 minutes. The assay plate is read on the FDSS using the following protocol: 10 second baseline read, 23nL of compounds and controls are added using 1536 pintool, agonist read for 110 seconds, 1 uL EC80 addition (4uM final 54-4 diluted in media), antagonist read for 110 seconds.
Take `Cc1ccc(NC(=O)c2ccc(CN3CC(=O)N4CCCCC4C3=O)cc2)c(Cl)c1` (configuration not stated): the activation was 2.76%. Turning to `CN(CC(=O)Nc1ccc(F)cc1)CC(=O)N1CCCCC1`, the activation is -0.517%.

Take `CCN(CC)c1ccc(/C=C/c2c(C)cnc3ccc(C)cc23)cc1`: the activation is 11.4%. As to `CCCN1CCC(=O)N(C(CSc2ccc(C)cc2)Cc2ccccc2)CC1` (configuration not stated), the activation is 1.24%. For `Cc1csc[n+]1CCC1CCCCC1`, the activation was 0.413%. The same measure for `O=C(c1cnn2c1NC(=C1CC1)C=C2C(F)F)N1CCc2ccccc2C1`: -0.995%; for `C(=Nc1ccc(/C=C/c2ccnc3ccccc23)cc1)Nc1ccc(/C=C/c2ccnc3ccccc23)cc1`: 8.34%. The same measure for `CCOc1ccc(NC(=O)c2cnn(-c3ccccc3)c2-n2cccc2)cc1`: -0.36%. Under `COc1ccc(/C=C/c2ccnc3ccccc23)cc1OC` stands -0.507%; under `COc1ccccc1N1CCN(c2ncnc3onc(-c4ccc(F)cc4)c23)CC1`, 0.772%. In the case of `CC1(C)CC(=O)c2cc(C(=O)NCc3ccccc3)c(=O)[nH]c2C1`, the activation is -0.38%.

Turning to `O=C1C[C@H]2C=CCc3cccc(c32)CN1Cc1ccccc1`, the activation was -0.974%. The same measure for `CC(=O)N1CCN(CC(c2ccccc2)c2ccccc2)CC1`: -0.726%; for `CN(C)c1ccc(/C=c2\[nH]c(=O)/c(=C/c3ccc(N(C)C)cc3)[nH]c2=O)cc1`: 0.206%; for `Clc1cccc[n+]1CCCC[n+]1ccccc1Cl`: -0.384%.

Regarding `CCOc1ccccc1NC(=O)Cn1nnc(C(=O)Nc2ccc(C)c(C)c2)c1N`, the activation was 1.55%. The same measure for `COc1ccc(/C=C(/NC(=O)c2ccc(C)cc2)c2nc3ccccc3[nH]2)cc1OC`: 50.1% (active); for `Cc1cccc(-n2ncc(C(=O)N3CCC(C)CC3)c2C2CCN(C(=O)OC(C)(C)C)CC2)c1`: 0.455%. Turning to `COc1cc(OC)c(OC)cc1/C=C1\C=Cc2ccccc21`, the activation is -0.666%. The same measure for `COc1ccc(-c2cc(C(=O)Nc3sc4c(c3C(N)=O)CCCC4)no2)cc1`: 0.03%. For `Cc1cccc(NC(=O)COC(=O)c2ccccc2OCc2cccc(Br)c2)c1`, the activation was -0.0809%. Consider `O=[N+]([O-])c1ccc(/C=C/c2ccc3cccnc3c2)cc1`, for which the activation was -0.507%.
